Potency and outcome data for 37 compounds are collected here from PubChem BioAssay (Tox21).

SMILES strings stand for the structures. Inconclusive results are not listed. Entries that show only a call come without a potency. The source made the active and inactive calls. Unless noted, calls come from the whole dose curve; as a rule, active = well fitted cell-killing curve with a large enough effect in the repeat runs; inconclusive = weak or mixed curves; inactive = no such curve, though single readings can be large or run the other way.

Chain of Peroxisome proliferator-activated receptor delta (Homo sapiens) (Q03181 whole entry, looked up): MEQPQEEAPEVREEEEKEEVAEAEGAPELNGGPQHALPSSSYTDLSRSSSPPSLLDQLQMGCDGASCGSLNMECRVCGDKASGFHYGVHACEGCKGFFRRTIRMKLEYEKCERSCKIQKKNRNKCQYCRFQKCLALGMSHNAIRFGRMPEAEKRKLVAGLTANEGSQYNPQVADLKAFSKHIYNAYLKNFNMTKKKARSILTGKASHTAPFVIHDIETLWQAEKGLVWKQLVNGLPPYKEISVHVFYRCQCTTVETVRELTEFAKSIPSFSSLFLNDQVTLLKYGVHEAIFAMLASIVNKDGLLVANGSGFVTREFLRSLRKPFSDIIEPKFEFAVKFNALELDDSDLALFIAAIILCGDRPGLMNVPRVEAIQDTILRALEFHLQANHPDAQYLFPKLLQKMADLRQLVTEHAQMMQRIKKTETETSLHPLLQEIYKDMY

Test system in the first experiment: not listed separately
Briefly: qHTS assay to identify small molecule agonists of the peroxisome proliferator-activated receptor delta (PPARd) signaling pathway - cell viability counter screen (AID 743211). Note: nearly all actives have a fitted effect of over 55% in size. As to conditions: PPARd-bla HEK293H viability, CellTiter-Glo luminescence, 17 h; series mostly up to 62.6 µM. The procedure, abridged: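 Read-out: CellTiter-Glo luminescence, 30 min RT, measured in the same wells as the beta-lactamase reporter. Cells: GeneBLAzer PPAR delta UAS-bla HEK293H, 3000 cells/well, compound exposure 17 h at 37C.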
(In general: qHTS replaces the single test concentration by a dilution series.)
Take `CCC(C)n1c(=O)[nH]c(C)c(Br)c1=O` (stereo unspecified): the Potency entry was “inactive”.

As for `C[N+](C)=CCl`, the Potency entry was “inactive”.

For `CCOP(=S)(OCC)Oc1cc(-c2ccccc2)on1`, the Potency entry was “inactive”. On the same count and under the same terms, for `CC(C)(C)OC(=O)c1ncn2c1[C@@H]1CCCN1C(=O)c1c(Br)cccc1-2` the value was “inactive”; for `O=C(Cc1ccccc1)OCc1ccccc1`, “inactive”; for `CCOC(=O)NC(=S)Nc1ccccc1NC(=S)NC(=O)OCC`, “inactive”. Still for that read-out and setting: for `O=NN1CCN(N=O)CC1` the value was “inactive”; for `COc1cc(OC)nc(Sc2cccc(Cl)c2C(=O)O)n1`, “inactive”; for `CN1CCC(O)(c2ccc(F)cc2)C(C(=O)c2ccc(F)cc2)C1` (stereo unspecified), “inactive”. Same read-out and setting: for `CCCCc1ccc(O)cc1` the value was “inactive”; for `CN1C(=S)CN=C(c2ccccc2)c2cc(Cl)ccc21`, “inactive”; for `C1CCC(C2CCCCC2)CC1`, “inactive”. On to `C#C[C@]1(O)C=C[C@H]2[C@@H]3CCC4=CC(=O)CC[C@@H]4[C@H]3CC[C@@]21CC`, for which the Potency result was “inactive”. On the same count and under the same terms, the result for `CCCCCCBr` reads “inactive”; that for `Nc1c(Br)cc([N+](=O)[O-])cc1[N+](=O)[O-]`, “inactive”; that for `CNC(=O)Oc1ccccc1C1OCCO1`, “inactive”. Same read-out and setting: for `Nc1cc(Cl)ccc1O` the value was “inactive”; for `O=[N+]([O-])c1ccc2c3c(cccc13)CC2`, “inactive”; for `BrCCCCCCBr`, “inactive”. Same read-out and setting: for `CCN(CC)c1nc(C)cc(OP(=S)(OC)OC)n1` the value was “inactive”; for `CCOc1nc(C(Cl)(Cl)Cl)ns1`, “inactive”; for `C[C@H]1CCC[C@H](O)CCCCCc2cc(O)cc(O)c2C(=O)O1`, “inactive”.

Take `CC(Cl)(Cl)[N+](=O)[O-]`: the Potency entry was “inactive”. The same measure, in the same setting: the result for `CC(COc1ccc(Oc2ccccc2)cc1)Oc1ccccn1` (stereo unspecified) reads “inactive”. Same read-out and setting: for `CCNc1nc(NC(C)C)nc(OC)n1` the value was “inactive”. Same read-out and setting: the result for `CC1=NNC(=O)N(/N=C/c2cccnc2)C1` reads “inactive”. As to `CCCSP(=O)(OCC)Oc1ccc(Br)cc1Cl` (stereo unspecified), the Potency result was “inactive”. With `CCOP(=S)(OCC)SCSP(=S)(OCC)OCC`, the Potency result was “inactive”.

For the compound `CCCCOC(=O)c1ccccc1C(=O)O`, the Potency result is “inactive”. As for `Nc1cnn(-c2ccccc2)c(=O)c1Cl`, the Potency result was “inactive”. For `O=C(Nc1ccccc1)N(Cc1ccc(Cl)cc1)C1CCCC1`, the Potency entry was “inactive”. On the same count and under the same terms, the result for `CCCCOP(=O)(O)OCCCC` reads “inactive”; that for `COP(N)(=S)Oc1ccccc1C(=O)OC(C)C` (stereo unspecified), “inactive”; that for `CNC(=O)Oc1ccc(N(C)C)c(C)c1`, “inactive”.

The target of another experiment is Peroxisome proliferator-activated receptor delta (Homo sapiens) (UniProt Q03181). Put plainly: qHTS assay to identify small molecule agonists of the peroxisome proliferator-activated receptor delta (PPARd) signaling pathway (AID 743212; calls by dose curve). To be noted: HEK293H PPARd-UAS-bla, beta-lactamase FRET ratio, 17 h; series mostly up to 62.6 µM. The procedure, abridged:
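GeneBLAzer UAS-bla HEK293H cells carrying a PPARδ construct were exposed to compounds at 37 °C. Beta-lactamase activity was read by FRET fluorescence after 2 h at room temperature with LiveBLAzer B/G substrate.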
In the case of `O=C(Cc1ccccc1)OCc1ccccc1`, the outcome was inactive. Same read-out and setting: the result for `CCOC(=O)NC(=S)Nc1ccccc1NC(=S)NC(=O)OCC` reads “inactive”. Same read-out and setting: for `CCCCc1ccc(O)cc1` the value was “inactive”. Take `C#C[C@]1(O)C=C[C@H]2[C@@H]3CCC4=CC(=O)CC[C@@H]4[C@H]3CC[C@@]21CC`: the outcome was inactive. On the same count and under the same terms, for `CC(CC(C#N)(c1ccccc1)c1ccccc1)N(C)C` (stereo unspecified) the value was “inactive”; for `Nc1c(Br)cc([N+](=O)[O-])cc1[N+](=O)[O-]`, “inactive”; for `Nc1cc(Cl)ccc1O`, “inactive”. Still for that read-out and setting: the result for `O=[N+]([O-])c1ccc2c3c(cccc13)CC2` reads “inactive”. Same read-out and setting: for `CCN(CC)c1nc(C)cc(OP(=S)(OC)OC)n1` the value was “inactive”. Take `CCOc1nc(C(Cl)(Cl)Cl)ns1`: the outcome was inactive. The same measure, in the same setting: the result for `CC(Cl)(Cl)[N+](=O)[O-]` reads “inactive”; that for `CC(COc1ccc(Oc2ccccc2)cc1)Oc1ccccn1` (stereo unspecified), “inactive”. On the same count and under the same terms, the result for `CC1(C(=O)Nc2ccc(O)c(Cl)c2Cl)CCCCC1` reads “inactive”; that for `CCNc1nc(NC(C)C)nc(OC)n1`, “inactive”; that for `CC1=NNC(=O)N(/N=C/c2cccnc2)C1`, “inactive”.

As to `CCCSP(=O)(OCC)Oc1ccc(Br)cc1Cl` (stereo unspecified), the result was inactive.

As for `N#CC(CCc1ccc(Cl)cc1)(Cn1cncn1)c1ccccc1` (stereo unspecified), the result was inactive.

`CCOP(=S)(OCC)SCSP(=S)(OCC)OCC`: the outcome was inactive.

On to `CCCCOC(=O)c1ccccc1C(=O)O`, for which the outcome was inactive. Consider `O=C(Nc1ccccc1)N(Cc1ccc(Cl)cc1)C1CCCC1`, for which the outcome was inactive. The same measure, in the same setting: for `CCCCOP(=O)(O)OCCCC` the value was “inactive”; for `CNC(=O)Oc1ccc(N(C)C)c(C)c1`, “inactive”.
